The list is not random: actives were taken first. Their share in the collection is about 1.6%.
KCNQ2 block: rat KCNQ2 potassium channel inhibitors, primary screen, cell-based, CHO-K1, FluxOR thallium flux, B-score; Potassium voltage-gated channel subfamily KQT member 2 (Rattus norvegicus), O88943; 20 min; active compounds read low; 310,000 tested, 1.1% active; B-score at 10 µM;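 active means fluorescence ratio B-score at most minus 3 library SDs, with starting brightness B-score within 2 library SDs, cut at about -5.5 in these data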
Target sequence (O88943 whole entry, looked up): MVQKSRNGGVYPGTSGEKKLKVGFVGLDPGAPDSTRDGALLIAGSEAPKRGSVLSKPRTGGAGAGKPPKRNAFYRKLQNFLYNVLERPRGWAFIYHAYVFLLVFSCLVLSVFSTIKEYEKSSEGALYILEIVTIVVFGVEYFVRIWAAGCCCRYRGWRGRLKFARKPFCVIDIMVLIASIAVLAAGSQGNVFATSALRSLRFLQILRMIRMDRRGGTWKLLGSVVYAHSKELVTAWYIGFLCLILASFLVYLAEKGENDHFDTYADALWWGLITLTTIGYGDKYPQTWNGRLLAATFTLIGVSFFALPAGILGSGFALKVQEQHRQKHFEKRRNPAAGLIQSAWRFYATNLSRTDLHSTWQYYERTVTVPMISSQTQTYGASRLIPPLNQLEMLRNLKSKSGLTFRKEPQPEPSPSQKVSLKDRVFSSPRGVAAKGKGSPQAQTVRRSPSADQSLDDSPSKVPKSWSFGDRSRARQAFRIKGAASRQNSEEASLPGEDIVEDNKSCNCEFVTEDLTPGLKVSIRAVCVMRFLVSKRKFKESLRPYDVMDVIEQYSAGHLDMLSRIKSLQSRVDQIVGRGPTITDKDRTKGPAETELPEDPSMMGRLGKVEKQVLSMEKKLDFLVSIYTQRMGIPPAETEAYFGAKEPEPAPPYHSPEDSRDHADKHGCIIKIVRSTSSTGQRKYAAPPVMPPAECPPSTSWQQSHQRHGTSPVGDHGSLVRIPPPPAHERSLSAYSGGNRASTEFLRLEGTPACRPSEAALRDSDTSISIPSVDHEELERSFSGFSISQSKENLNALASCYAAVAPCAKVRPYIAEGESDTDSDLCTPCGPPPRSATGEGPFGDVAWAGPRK
KCNQ2 pot: potentiators of rat KCNQ2 potassium channel; CHO-K1 KCNQ2, FluxOR thallium flux fluorescence; active compounds read high; B-score at 10 µM; Potassium voltage-gated channel subfamily KQT member 2 (Rattus norvegicus), O88943; 310,000 tested, 0.54% active;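 active means fluorescence ratio B-score at least 3 SD of library B-scores, with initial fluorescence B-score within 3 of them, cut at about 5.3 in these data; same plate scores as AID 2156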;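 further: B-score of peak minus minimum over baseline fluorescence ratio after K+ and Tl+ stimulus; positive B-score means potentiation of KCNQ2 with more thallium influx and brighter signal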
Kir21 conf inh: mouse Kir2.1 channel blockers, retest, confirmation, cell-based, FluxOR thallium flux, duplicate; shares compounds with KCNQ2 pot; Kir2.1-expressing cells, FluxOR thallium flux fluorescence; active compounds read low; Tl flux remaining, % of negative control (active compounds read low), % at 10 µM; 2,300 tested, 41% active;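 active means Primary-screen hit whose thallium flux fell at least 3 control SD below untreated wells in both duplicates, with normal baseline fluorescence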;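 further: 0% = blank wells without stimulus and 100% = stimulated no-compound controls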
HEK293 ctr: counter-screen for Kir2.1 inhibitors: effect in parental HEK293 cells. 2,300 tested, 19% active. FluxOR thallium flux fluorescence; 0% = unstimulated blank wells. shares compounds with KCNQ2 pot. FluxOR signal as % of negative control (100 = no effect), % at 10 µM;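 active means dye signal at least 3 control SD above or below untreated wells in both duplicates, raw fluorescence within 3, either direction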;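 further: percent is based on the flux ratio of peak minus minimum fluorescence over baseline F0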
CHO-K1 Tl ctr: nonspecific thallium flux increase in parental CHO-K1, confirmation, counter-screen for KCNQ2 potentiator project, cell-based, FluxOR thallium flux, duplicate | shares compounds with KCNQ2 pot | parental CHO-K1 cells, FluxOR thallium flux fluorescence; zero = vehicle mean+3SD, 100% = vehicle-minus-blank window | activity increase over 3SD of controls, % at 10 µM | 1,200 tested, 43% active | AID 2282, 2010;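 active means signal rise of at least 3 SD above the untreated control mean, in both duplicate wells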;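 further: counter screen of KCNQ2 potentiator hits so any rise reflects channel-independent effects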
KCNQ1 sel pot: human KCNQ1 channel potentiation off-target, confirmation, selectivity assay for KCNQ2 potentiator project, cell-based, CHO, FluxOR thallium flux; activation over 3SD threshold, % at 10 µM; CHO KCNQ1 stable, FluxOR thallium flux fluorescence; beyond 3SD, as % of vehicle-control signal; 1,200 tested, 28% active; shares compounds with KCNQ2 pot;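 active means fluorescence ratio rise of at least 3 SD of vehicle wells above their mean, in both replicate wells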;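 further: 0% = vehicle mean plus 3 SD and 100% = vehicle minus unstimulated blank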
KCNQ2 pot confirm: rat KCNQ2 channel potentiators, confirmation, cell-based, CHO, FluxOR thallium flux, duplicate. CHO-KCNQ2 cells, FluxOR thallium flux fluorescence. AID 2287, 2010. shares compounds with KCNQ2 pot. 1,200 tested, 68% active. potentiation, less the hit threshold, % at 10 µM;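 active means fluorescence ratio rising 3 SD or more over the vehicle control mean in both replicates, plus primary screen hit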;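 further: peak minus minimum thallium fluorescence divided by baseline after K/Tl stimulus; 0% = vehicle mean plus 3 SD and 100% = vehicle minus unstimulated blank difference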
Kir2-1 sel: mouse Kir2.1 channel activation off-target, confirmation, selectivity assay for KCNQ2 potentiator project, cell-based, HEK293, FluxOR thallium flux; HEK293 Kir2.1, FluxOR thallium flux fluorescence; shares compounds with KCNQ2 pot; 1,200 tested, 2% active; activity over 3SD threshold, % at 10 µM;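 active means fluorescence ratio rise of at least 3 SD above the vehicle-control mean, seen in both replicates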;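 further: 0% = vehicle mean plus 3 SD and 100% = vehicle minus no-stimulus blank window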
KCNQ2 W236L MoA: potentiators of retigabine-insensitive KCNQ2 W236L, mechanism study for KCNQ2 potentiator project, cell-based, rat KCNQ2 W236L, CHO, automated patch clamp | current increase over 3SD of negative controls (%), active compounds read high, % at 25 µM | AID 2558, 2010 | shares compounds with KCNQ2 pot | 940 tested, 10% active | automated patch clamp current;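 active means current increase at least 3 SD of the untreated controls above them in both duplicate recordings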
* = called active by the depositor.

What do the screens show for `N#Cc1c(C(F)(F)F)cc(-c2ccc(Cl)c(Cl)c2)nc1SCCN1CCOCC1`?
KCNQ2 block: inactive; KCNQ2 pot: 0.12

How did O=C(NNC1=C(C(=O)C(F)(F)F)CCC1)c1ccc(Cl)cc1 do in these assays?
KCNQ2 block: inactive; KCNQ2 pot: 7.8*; Kir21 conf inh: inactive; HEK293 ctr: inactive; CHO-K1 Tl ctr: 18*; KCNQ1 sel pot: -13; KCNQ2 pot confirm: 4.8*; Kir2-1 sel: -30; KCNQ2 W236L MoA: inactive

How did CCc1nc(C)cn1S(=O)(=O)c1cc(Br)c(C)cc1OC do in these assays?
KCNQ2 block: inactive; Kir21 conf inh: 35%*; HEK293 ctr: inactive

What do the screens show for `COc1ccc(C(OC(=O)c2ccco2)C(=O)NC2CCCC2)cc1` (stereo not given)?
KCNQ2 block: inactive; KCNQ2 pot: 0.62

What do the screens show for `Oc1c(Br)cc(Br)cc1/C=N/Nc1ccc(Cl)nn1`?
KCNQ2 block: inactive; KCNQ2 pot: 11*; Kir21 conf inh: inactive; HEK293 ctr: inactive; CHO-K1 Tl ctr: -10; KCNQ1 sel pot: -18; KCNQ2 pot confirm: 13*; Kir2-1 sel: -12; KCNQ2 W236L MoA: inactive

How did COc1ccc(N2CCN(C(=O)CSc3nnc(NC(=O)C4CC4)s3)CC2)cc1 do in these assays?
KCNQ2 block: inactive

How did Cc1ccc(C)c(S(=O)(=O)N2CCCOC2CNC(=O)C(=O)NCCc2ccco2)c1 (stereo not given) do in these assays?
KCNQ2 block: inactive

What do the screens show for `C/C(CCC(=O)O)=N/Nc1ccc([N+](=O)[O-])cc1[N+](=O)[O-]`?
KCNQ2 block: inactive; KCNQ2 pot: 1.6

Results for COc1ccccc1C1CC(c2cccs2)=NN1C(=O)CCC(=O)O (stereo not given) ?
KCNQ2 block: inactive; KCNQ2 pot: 0.69

What do the screens show for `Cc1ccccc1Nc1nc(N)nc(CCl)n1`?
KCNQ2 block: inactive

What do the screens show for `ClC(Cl)c1nnc(-c2ccccc2)c(-c2c[nH]c3ccccc23)n1`?
KCNQ2 block: inactive

How did CCC(=O)Nc1cc(-c2nn(C)c(=O)c3ccccc23)ccc1N1CCOCC1 do in these assays?
KCNQ2 block: inactive

Results for CCC(C(=O)OC)(C(=O)OC)c1ccc([N+](=O)[O-])cc1 ?
KCNQ2 block: inactive; KCNQ2 pot: 0.02

What do the screens show for `COc1ccc(NC(=O)C(=O)NNC(=O)COc2ccc(Cl)cc2)c(OC)c1`?
KCNQ2 block: inactive; KCNQ2 pot: 10*; Kir21 conf inh: inactive; HEK293 ctr: 318%*; CHO-K1 Tl ctr: 0.6*; KCNQ1 sel pot: -31; KCNQ2 pot confirm: 21*; Kir2-1 sel: -12; KCNQ2 W236L MoA: inactive

Results for CC1=NNC(=O)c2ccccc2O1 ?
KCNQ2 block: inactive

What do the screens show for `CCCn1c(=N)n(CC(O)c2ccc(C)cc2)c2ccccc21` (stereo not given)?
KCNQ2 block: inactive; KCNQ2 pot: 0.93; Kir21 conf inh: 60%*; HEK293 ctr: inactive

Results for CCOC(=O)C(=Cc1cc(=O)c(OC)co1)C(=O)OCC ?
KCNQ2 block: inactive; KCNQ2 pot: 2.9; Kir21 conf inh: inactive; HEK293 ctr: inactive

What do the screens show for `COc1cccc(CN2CCN(CC(=O)NCCc3ccccc3)CC2)c1`?
KCNQ2 block: inactive; KCNQ2 pot: 0.16

How did O=C(NCC1CCCO1)C1CC(=O)N(c2ccc(Cl)cc2)C1 (stereo not given) do in these assays?
KCNQ2 block: inactive; KCNQ2 pot: 1.3

Results for CC(C)CN(C(=O)COC(=O)CNC(=O)c1sc2ccccc2c1Cl)C1CCS(=O)(=O)C1 (stereo not given) ?
KCNQ2 block: inactive; KCNQ2 pot: 0.6; Kir21 conf inh: inactive; HEK293 ctr: 75%*

How did Oc1ccc(CN2CCCCC2)c2cccnc12 do in these assays?
KCNQ2 block: inactive; KCNQ2 pot: 0.21

What do the screens show for `Cc1cc(C)c2c(N)c(C(=O)c3ccccc3)sc2n1`?
KCNQ2 block: inactive

Results for CCSc1nc2c(sc3ccccc32)c(=O)n1C(C)C ?
KCNQ2 block: inactive; KCNQ2 pot: 6*; Kir21 conf inh: inactive; HEK293 ctr: 244%*; CHO-K1 Tl ctr: 29*; KCNQ1 sel pot: 1.2*; KCNQ2 pot confirm: 25*; Kir2-1 sel: -34; KCNQ2 W236L MoA: inactive

Results for O=C(Nc1ccccc1C(=O)O)/C(=C/c1ccc([N+](=O)[O-])cc1)NC(=O)c1ccc(Br)o1 ?
KCNQ2 block: inactive; KCNQ2 pot: 1.2

What do the screens show for `CC1(C(=O)OCC(=O)Nc2nc(-c3ccc(F)c(F)c3)cs2)CC1(Cl)Cl` (stereo not given)?
KCNQ2 block: inactive

What do the screens show for `O=C(COc1ccc(Cl)cc1)Nc1ccc(C(=O)O)cc1NC(=O)COc1ccc(Cl)cc1`?
KCNQ2 block: inactive; KCNQ2 pot: 1.4

What do the screens show for `OCCNCc1cccc(OCc2ccc(Cl)cc2)c1`?
KCNQ2 block: inactive; KCNQ2 pot: 0.57; Kir21 conf inh: inactive; HEK293 ctr: inactive

What do the screens show for `O=C(COc1ccc(Br)cc1Cl)NC1CCN(Cc2ccccc2)CC1`?
KCNQ2 block: inactive; Kir21 conf inh: 21%*; HEK293 ctr: inactive

Bioassay records from PubChem BioAssay.
